Screening data deposited in PubChem by National Center for Advancing Translational Sciences (NCATS).
Hits are enriched below; roughly 19% of the tested compounds scored in any of these assays.
IL1B secr inh: qHTS for Inhibitors of Inflammasome Signaling: IL-1-beta AlphaLISA Primary Screen. THP-1 LPS/ATP IL-1B secretion, AlphaLISA, 16 h; active compounds read low. activity change, % at 57.5 µM. 360,000 tested, 4.7% active. AID 743279, 2014; in the data active means activity change below about -50%; inconclusive means mostly about -30% to -49%
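THP-1 cells pretreated 1 hr with compounds (up to 57.5 uM final), then stimulated with LPS (250 ng/mL final) plus ATP (1.25 mM final); secreted IL-1B measured by AlphaLISA after 16 hr, decreased signal indicating inhibition.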
TGFb inhibitor: qHTS for Inhibitors of TGF-b; HepG2 CAGA-GFP TGF-b/SMAD3 reporter, GFP fluorescence, 18 h; TGF-beta stimulated, 500 pg/mL final; Potency, µM (doses to about 46.1 µM), actives largely listed as inhibitors; 410,000 tested, 1.2% active; AID 588855, 2011; further: nearly all actives have a fitted effect of over 65% in size
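HEPG2 CAGA-GFP reporter cells (1000/well, DMEM with 1% FBS) received compounds, then recombinant TGF-beta at 500 pg/mL final for 18 hours at 37 degrees C. Per-cell GFP summed per well was normalised to unstimulated and stimulated DMSO controls before curve fitting.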
HepG2 viability: qHTS for Inhibitors of TGF-b: Cytotox Counterscreen; HepG2 CAGA-GFP viability, ATP luminescence, 18 h; 410,000 tested, 0.76% active; Potency, µM (doses to about 46.1 µM), hits mostly cytotoxic
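HepG2 CAGA-GFP cells (1000/well, DMEM with 1% FBS) received compound, then TGF-beta at 500 pg/mL final, and were incubated 18 hours at 37 degrees C. Viability was read by CellTiter-Glo luminescence. Media-only wells were set as complete cell-killing and DMSO as no toxicity.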
TDP1 cell CPT: qHTS for Inhibitors of human tyrosyl-DNA phosphodiesterase 1 (TDP1): qHTS in cells in presence of CPT | chicken DT40 Tdp1-/-;hTDP1 cells + 20 nM CPT, ATP luminescence, 48 h | Potency, µM (highest dose often 46.2 µM), most hits filed as inhibitors | 420,000 tested, 12% active | AID 686979, 2013; further: nearly all actives have a fitted effect of over 55% in size
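Chicken DT40 Tdp1-/- cells complemented with human TDP1, 400 cells/well, exposed to compounds plus 20 nM camptothecin for at least 48 h at 37 C; viability read as ATP content by CellTiter-Glo luminescence.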
S-ASM inh: Inhibitors of Secretory Acid Sphingomyelinase (S-ASM): qHTS; Sphingomyelin phosphodiesterase (Homo sapiens), P17405; placental ASM, HMU-PC fluorogenic substrate, 60 min; Potency, µM (titrated, usually from 57.5 µM), hits mostly inhibitors; 340,000 tested, 0.006% active
Target sequence (P17405 47-631 limits assumed): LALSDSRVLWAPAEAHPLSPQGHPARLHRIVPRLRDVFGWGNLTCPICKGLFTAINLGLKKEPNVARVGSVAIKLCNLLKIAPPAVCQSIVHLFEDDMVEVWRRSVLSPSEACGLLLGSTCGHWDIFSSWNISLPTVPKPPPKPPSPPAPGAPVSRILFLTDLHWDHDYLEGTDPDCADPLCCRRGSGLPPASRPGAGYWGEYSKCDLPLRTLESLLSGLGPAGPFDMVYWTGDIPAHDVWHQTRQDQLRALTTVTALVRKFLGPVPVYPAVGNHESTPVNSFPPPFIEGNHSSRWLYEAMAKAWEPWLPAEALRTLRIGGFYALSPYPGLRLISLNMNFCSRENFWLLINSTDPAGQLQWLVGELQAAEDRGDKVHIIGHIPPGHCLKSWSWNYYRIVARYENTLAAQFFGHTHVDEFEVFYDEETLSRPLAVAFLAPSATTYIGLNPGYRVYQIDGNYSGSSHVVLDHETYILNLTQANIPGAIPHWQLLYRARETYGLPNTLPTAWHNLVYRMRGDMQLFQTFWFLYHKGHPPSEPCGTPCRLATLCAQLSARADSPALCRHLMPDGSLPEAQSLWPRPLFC
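Fluorogenic HMU-PC substrate (9 uM final) is turned over by placental ASM in 60 min at 37 C after a 10 min compound preincubation. Reaction ended by alkaline stop (pH 10), with fluorescence read at 386/447 nm.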
DT40 TDP1 no CPT: qHTS for Inhibitors of human tyrosyl-DNA phosphodiesterase 1 (TDP1): qHTS in cells in absence of CPT | Potency, µM (doses to about 46.2 µM), hits mostly inhibitors | AID 686978, 2013 | DT40 Tdp1-/- hTDP1 cells, no CPT, ATP luminescence, 48 h | 420,000 tested, 15% active; further: nearly all actives have a fitted effect of over 55% in size
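Chicken DT40 Tdp1-/- cells stably complemented with human TDP1 were seeded at 400 cells/well with DMSO in place of 20 nM camptothecin. After compound pinning, cells grew at least 48 hr at 37 °C; viability read by CellTiter-Glo luminescence.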
Of the large screens only hits and unclear results are named; the others gave an inactive call. Unless noted, the call rests on the fitted dose curve; in most records, active means well fitted curve in the direction sought with a large enough effect; inconclusive means small, poorly fitted or top-dose-only effect, or another doubt; inactive means no such curve, though single readings can be large; an effect the other way counts as inactive or inconclusive.

CC(C)CNc1ncnc2c1ncn2[C@H]1CN(CCc2ccccc2)C[C@@H](CO)O1	IL1B secr inh -71.1 (no result: S-ASM inh)
CCOC(=O)c1c(C)nc2c(c1-c1cc(OC)ccc1OC)C(=O)c1ccccc1-2	TDP1 cell CPT inconclusive
CC(C)CN(CCNC(=O)CCN1N=C(c2ccccc2)CCC1=O)CC(C)C	none (no result: IL1B secr inh, S-ASM inh)
CCc1cccc(NC(=O)C2CCN(S(=O)(=O)c3ccc4c(c3)CC(C)N4C(C)=O)CC2)c1 (centres undefined)	TDP1 cell CPT 16µM, DT40 TDP1 no CPT 21µM
COc1ccc2c(Cl)cc(NC(=O)Nc3c(C)cccc3C)nc2c1	TDP1 cell CPT 13µM, DT40 TDP1 no CPT 18µM (no result: S-ASM inh)
COc1cc(CNC(=O)c2ccc(Cn3nc(C)c(Cl)c3C)o2)cc(OC)c1	TDP1 cell CPT inconclusive, DT40 TDP1 no CPT 8.2µM
CC1CCCC(C)N1C(=O)CSc1nnc(COc2ccc(F)cc2)o1 (centres undefined)	TDP1 cell CPT inconclusive, DT40 TDP1 no CPT inconclusive
CC(=O)Nc1ccc(S(=O)(=O)N2c3ccc(F)cc3CCC2C)cc1 (centres undefined)	TGFb inhibitor inconclusive, TDP1 cell CPT 7.3µM, DT40 TDP1 no CPT 5.8µM
CCOc1cccc2cc(C(=O)NCc3ccc(Cl)cc3)c(=N)oc12	IL1B secr inh -65, TDP1 cell CPT inconclusive, DT40 TDP1 no CPT inconclusive
COc1cc(C2c3cc4c(cc3C(OC3OC5COC(c6cccs6)OC5C(O)C3O)C3COC(=O)C23)OCO4)cc(OC)c1O (centres undefined)	TDP1 cell CPT 0.023µM, DT40 TDP1 no CPT 0.026µM
COc1ccc(NC(=S)NC(=O)C2CCC2)cc1	IL1B secr inh inconclusive
CCc1ccc(OCC(=O)NNC(=S)NC(=O)C2CC2)c(Br)c1	TDP1 cell CPT 16µM, DT40 TDP1 no CPT 13µM
O=C1OC(c2ccccc2)=C/C1=C/N1CCOCC1	TDP1 cell CPT inconclusive, DT40 TDP1 no CPT 16.4µM
NNC(=O)c1sc(-c2ccc(Cl)cc2)cc1N	IL1B secr inh -78
CC(=O)Nc1ccc(N=Cc2c(O)ccc3ccccc23)cc1	none
CCCC[C@@H]1C[C@H]1[C@@H](NC(=O)c1ccco1)c1ccc(Cl)cc1	TGFb inhibitor inconclusive, TDP1 cell CPT inconclusive, DT40 TDP1 no CPT inconclusive
O=C(COC(=O)c1n[nH]c(=O)c2ccccc12)Nc1cccc(S(=O)(=O)N2CCOCC2)c1	none
Brc1ccc(C=C2C=c3ccccc3=C2)cc1	none (no result: IL1B secr inh, S-ASM inh)
COc1cccc(-n2c(-c3ccco3)nc3nc4ccccc4nc32)c1	none
CC(Nc1nc(-c2ccncc2)nc2ccccc12)c1ccccc1 (centres undefined)	TGFb inhibitor inconclusive, TDP1 cell CPT 18µM, DT40 TDP1 no CPT 18µM
CC(OC(=O)CC1Sc2ccccc2NC1=O)C(=O)NC1CCCC1 (centres undefined)	none
CCOC(=O)c1c(NC(=O)c2cccnc2Cl)sc(C(=O)N(C)C)c1C	IL1B secr inh inconclusive, DT40 TDP1 no CPT inconclusive
COc1ccc(C)cc1S(=O)(=O)N1CCCCCC1	TDP1 cell CPT inconclusive
COc1cc(/C=C/C(C)=NNc2ccccc2)ccc1O	IL1B secr inh -94, TDP1 cell CPT 3.7µM, DT40 TDP1 no CPT 4.1µM
O=C(c1ccc(F)cc1F)N1CCCC(c2nc(-c3ccc(F)cc3)no2)C1 (centres undefined)	TGFb inhibitor inconclusive, TDP1 cell CPT inconclusive, DT40 TDP1 no CPT 18.4µM
COc1ccccc1/C=N/NC(=O)c1ccc(C)nc1	none
O=C1c2cccc3cccc(c23)C(=O)N1CC1CCN(CC(O)COCc2ccc3c(c2)OCO3)CC1 (centres undefined)	IL1B secr inh -81, TGFb inhibitor inconclusive, TDP1 cell CPT inconclusive, DT40 TDP1 no CPT inconclusive
COc1ccccc1OCc1ccc(C(=O)NN)o1	none
O=C1CC2(CCN(C(=O)c3cccc(F)c3)CC2)Oc2ccccc21	DT40 TDP1 no CPT inconclusive
CCN(Cc1ccccc1)c1ccc(/C=C/c2nccc3ccccc23)cc1	TDP1 cell CPT 13µM, DT40 TDP1 no CPT inconclusive (no result: IL1B secr inh, S-ASM inh)
O=C(NCc1ccc(Cl)cc1Cl)c1ccc2nc[nH]c2c1	none
COc1cccc(/C=N/Nc2nnc(C)n2N)c1O	TGFb inhibitor 7.9µM, TDP1 cell CPT inconclusive, DT40 TDP1 no CPT 21µM
Cc1nnc2ccc(N3CCN(c4cccc(C(F)(F)F)c4)CC3)nn12	TDP1 cell CPT 25.9µM, DT40 TDP1 no CPT 16.4µM
OC(COc1ccc(F)cc1Cl)CN1CCC(Cc2ccccc2)CC1 (centres undefined)	IL1B secr inh -61.2, TGFb inhibitor inconclusive, HepG2 viability 15.8µM, TDP1 cell CPT inconclusive, DT40 TDP1 no CPT 20.6µM
CC(=O)N1c2ccc(S(=O)(=O)N3CCC(C(=O)Nc4cccc(C)n4)CC3)cc2CC1C (centres undefined)	TDP1 cell CPT inconclusive, DT40 TDP1 no CPT inconclusive
Clc1cccc(-c2sc(Nc3ccccc3)n[n+]2-c2ccccc2)c1Cl	TDP1 cell CPT inconclusive, DT40 TDP1 no CPT 18µM
C[C@@H]1CN([C@H](C)CO)C(=O)CCCn2nncc2CO[C@@H]1CN(C)C(=O)C1CCCCC1	none (no result: S-ASM inh)
Cc1cc(NC(=O)CN(C)S(=O)(=O)c2ccc3c(c2)CCC(=O)N3)ccc1Br	TDP1 cell CPT 29µM, DT40 TDP1 no CPT 21µM (no result: IL1B secr inh, S-ASM inh)
CC(=O)c1cccc(NC(=O)C2CCCN(c3nnc(-n4cccc4)s3)C2)c1 (centres undefined)	TDP1 cell CPT inconclusive, DT40 TDP1 no CPT 16µM (no result: IL1B secr inh, S-ASM inh)
CC(=O)Nc1ccccc1-c1cccc2nccn12	none (no result: S-ASM inh)
COc1ccc(Br)cc1CNC(=O)CCc1cn(Cc2ccc(C)cc2)c2ccccc12	TDP1 cell CPT inconclusive, DT40 TDP1 no CPT 23µM (no result: IL1B secr inh, S-ASM inh)
CCCC1=C(C(=O)OCC)C(c2ccc(OC)c(CSc3ccccn3)c2)C(C#N)=C(N)O1 (centres undefined)	TDP1 cell CPT inconclusive, DT40 TDP1 no CPT inconclusive
O=C(Cn1c(=O)n(-c2ccc(F)cc2)c(=O)c2sc3ccccc3c21)NC1CCCCC1	TGFb inhibitor inconclusive (no result: IL1B secr inh, S-ASM inh)
